# Measurements reported in PubChem BioAssay AID1345085 (National Center for Advancing Translational Sciences (NCATS), 2018).
# Inconclusive results are not listed. A call without a number means that no potency is given here. Unmarked numbers belong to inactive results. The source made the active and inactive calls. Calls follow the shape of the dose curve; as a rule, active = well fitted cell-killing curve with a large enough effect; inconclusive = small, poorly fitted or top-dose-only effect, or effect the other way; inactive = no such curve, though single readings can be large or run the other way.
# Tested on: C33A
# Test: Confirmatory qHTS for gynecologic anti-cancer compounds from libraries of approved drugs and bioactive compounds; also: nearly all actives have a fitted effect of over 55% in size
# Settings: gynecologic cancer cell panel viability, ATPlite luminescence, 48 h; series mostly up to 57.6 µM
# Method in brief: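 IC50 values derive from an ATPlite ATP-content luminescence assay following 48 h treatment at 37 C. Each compound ran as an 11-concentration, threefold series (57.5 uM to 0.977 nM); HEK 293T served as control line for selectivity index.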
# Potency is read from the fitted curve at half-maximal effect.
Structure (SMILES),Potency,"activity change, negative = viability loss"
Cc1cc(Nc2nc(N[C@@H](C)c3ncc(F)cn3)ncc2Cl)n[nH]1,inactive,
Cc1cnc(CNC(=O)c2c(=O)c3ccc(N4CCCN(C)CC4)nc3n3c2sc2ccccc23)cn1,,-18.8% [at 10.7 µM]
CCN1CCN(Cc2ccc(-c3cc4c(NC(C)c5ccccc5)ncnc4[nH]3)cc2)CC1 (stereo not drawn),27.3 µM (active),
CN(C)/N=N/c1nc[nH]c1C(N)=O,inactive,
NC(=O)c1cnc(-c2ccc(C3(N)CCC3)cc2)c(-c2ccccc2)c1,19.3 µM (active),
Cc1cnc(Nc2ccc(F)cc2Cl)nc1-c1c[nH]c(C(=O)NC(CO)c2cccc(Cl)c2)c1 (stereo not drawn),inactive,
CNc1nc(Nc2ccc(C(=O)N3CCOCC3)cc2OC)ncc1Cl,inactive,
CC[C@]1(O)C[C@H]2CN(CCc3c([nH]c4ccccc34)[C@@](C(=O)OC)(c3cc4c(cc3OC)N(C=O)[C@H]3[C@@](O)(C(=O)OC)[C@H](OC(C)=O)[C@]5(CC)C=CCN6CC[C@]43[C@@H]65)C2)C1,0.306 µM (active),
CCN[C@H]1C[C@H](C)S(=O)(=O)c2sc(S(N)(=O)=O)cc21,inactive,
CCN1C[C@H](C)n2c(c(O)c3c(=O)n(Cc4ccc(F)c(Cl)c4)nc(C(=O)NC)c32)C1=O,inactive,
O=C(NOCC1CC1)c1ccc(F)c(F)c1Nc1ccc(I)cc1Cl,inactive,
CCC1C(=O)N(C)c2cnc(Nc3ccc(C(=O)NC4CCC(N5CCN(CC6CC6)CC5)CC4)cc3OC)nc2N1C(C)C (stereo not drawn),0.172 µM (active),
COCCOc1nc(-c2ccc(Cl)c(Cl)c2)n(-c2ccc(NC(=O)CCl)cc2)n1,4.32 µM (active),
